As usually defined, the inhibition is the relative decrease from the control value, in per cent.

Among all 47,000 compounds or so, about 3,100 (6.6%) were called active. The list comes from a sample in which actives are over-represented; it also holds similar structures and randomly drawn compounds. A number with no mark means an inactive call. No stated cut-off is given here; in the data, active means inhibition above about 30%; inactive means the rest.

The assay deals with Ubiquitin carboxyl-terminal hydrolase 17-like protein 5 (Homo sapiens) (UniProt A8MUK1). The experiment in a line: inhibitors of human USP17 deubiquitinase (AID 1645855). The conditions noted are these: purified USP17, Ub-rhodamine cleavage fluorescence, 3 h; at 50 µM; hits give high values.
Chain of Ubiquitin carboxyl-terminal hydrolase 17-like protein 5 (Homo sapiens) (A8MUK1 whole entry, looked up): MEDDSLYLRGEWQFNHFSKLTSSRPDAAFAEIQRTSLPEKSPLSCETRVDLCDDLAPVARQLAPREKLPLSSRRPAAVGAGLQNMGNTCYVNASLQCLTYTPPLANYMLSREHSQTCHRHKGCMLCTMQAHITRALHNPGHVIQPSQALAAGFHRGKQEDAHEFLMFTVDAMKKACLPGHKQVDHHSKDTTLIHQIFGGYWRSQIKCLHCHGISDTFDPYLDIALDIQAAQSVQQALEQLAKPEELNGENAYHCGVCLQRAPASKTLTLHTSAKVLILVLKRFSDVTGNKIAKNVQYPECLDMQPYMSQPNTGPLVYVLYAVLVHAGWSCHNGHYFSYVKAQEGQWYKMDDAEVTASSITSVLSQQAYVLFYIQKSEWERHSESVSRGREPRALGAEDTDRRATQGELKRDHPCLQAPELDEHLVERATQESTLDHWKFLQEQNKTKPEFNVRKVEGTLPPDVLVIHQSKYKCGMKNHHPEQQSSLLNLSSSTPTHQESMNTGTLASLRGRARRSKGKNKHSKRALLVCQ
As for `O=C(CSc1ncnc2nc[nH]c12)NC1CCCCC1`, the inhibition is -12.5%.
For the compound `C=C1CCC2[C@](C)(CCC[C@]2(C)C(=O)OC)[C@H]1CCc1ccoc1CNCC(=O)O` (some centres undefined), the inhibition is 28%.
Consider `Cc1cccc(NC(=O)Cn2c(C)ccc(NC(=O)Nc3cccc(C)c3)c2=O)c1`, for which the inhibition is 14%.
For `CC(C)CCNC(=O)C1(C)Cn2c(cc3ccccc32)C(=O)N1Cc1ccccc1F` (centres undefined), the inhibition was -0.678%.
For `CCOCCCNc1ncnc2c1sc1nc(N3CCOCC3)c3c(c12)CC(C)(C)OC3`, the inhibition is -1.37%.
On to `c1coc(CNc2nc(Nc3cccc4ccccc34)nc3ccccc23)c1`, for which the inhibition was 83.4% (active).
Regarding `CCC(=O)c1ccc(OCC(=O)Nc2ccc3c(c2)CCC3)cc1`, the inhibition is 4.25%.
Consider `Cc1nnc(C(=O)Nc2ccc(C(=O)NCc3ccccc3C)cc2)s1`, for which the inhibition was 68.1% (active).
As for `CN(C)C(=O)C1CN(Cc2cccc(C#N)c2)Cc2ccnn2C1` (centres undefined), the inhibition was -3.45%.
For `O=CN1c2ccccc2NC(=O)CC1c1ccccc1` (centres undefined), the inhibition is -3.98%.
With `Cn1cc(CN2CCC3(CC2)Nc2cc(Cl)ccc2C2=NCCN23)cn1`, the inhibition was -4.3%.
Regarding `Cc1ccc2c(c1)C(=O)NCC1(CCN(C(=O)c3cscn3)CC1)O2`, the inhibition is 0.0795%.
In the case of `COc1ccc(F)cc1-c1ccccc1CC1CNCCNC1=O` (centres undefined), the inhibition was -14.6%.
As for `CCCc1cc(=O)oc2cc(OCC(=O)NCc3ccc(OC)cc3)ccc12`, the inhibition is 30.6% (active).
Regarding `COc1ccc(CCNC(=O)Cn2c(=O)n(CC3CCC(C(=O)NC4CCCC4)CC3)c(=O)c3ccccc32)cc1OC` (centres undefined), the inhibition was 9.89%.
`CC(O)CNc1ncnc2c1oc1nc(C(C)C)c3c(c12)CCC3` (centres undefined): the inhibition was 3.5%.
Regarding `CCC(=O)NC(=NCCc1c[nH]c2ccc(Cl)cc12)Nc1nc(C)cc(C)n1`, the inhibition was 43.9% (active).
The same measure for `COc1ccc(S(=O)(=O)N(C(=O)c2ccccc2)c2ccc3oc4c(c3c2)CCCC4)cc1`: -2.79%.
Consider `Cc1cc(=O)n(CC(=O)NCc2ccccc2Cl)c(N2CCCC2)n1`, for which the inhibition was -2.72%.
For `COc1ccc(-c2nnc(-c3cccc(S(=O)(=O)N4CCCC4)c3)o2)cc1`, the inhibition is 13.3%.
`CCCC(=O)N1CCC(c2cc(=O)[nH]c(-c3ccccn3)n2)C1` (centres undefined): the inhibition is -51.9%.
`O=C(CCc1nnc2ccc(N3CCCCC3)nn12)Nc1ccc(S(=O)(=O)N2CCCCCC2)cc1`: the inhibition was 16.3%.
On to `CC(=O)Nc1ccc(C(=O)CSc2nc3ccc(C)cc3[nH]2)cc1`, for which the inhibition is 12.1%.
The same measure for `O=C(Cn1c(=O)n(Cc2ccc3c(c2)OCO3)c(=O)c2ccccc21)NCc1ccco1`: 23%; for `O=C(OCc1ccccc1F)c1cc(-c2ccccc2)nc2ccccc12`: 7.27%; for `CC(C)(C)C(=O)Cn1c(=O)n(Cc2ccco2)c(=O)c2ccccc21`: -6.03%.
For `Cc1sc(NC(=O)CCc2ccccc2)nc1-c1ccc2c(c1)N(C)C(=O)CO2`, the inhibition was -15.7%.
Consider `CCOc1nc2cccnc2n(CC(=O)Nc2ccc(F)cc2F)c1=O`, for which the inhibition was -5.53%.
Consider `CN(C)C(CNC(=O)c1ccccc1Br)Cc1ccccc1` (centres undefined), for which the inhibition was 14.4%.
As to `Cc1ccc(Nc2nc(O)c(CC(=O)Nc3ccc(C(C)C)cc3)s2)cc1C`, the inhibition is 6.68%.
Take `CC(=O)Nc1ccc(S(=O)(=O)NCCSc2ccc(C)cc2)cc1`: the inhibition was -12.3%.
As to `Cc1ccccc1CS(=O)(=O)Cc1ccc(C(=O)Nc2noc3ccccc23)o1`, the inhibition is 48.3% (active).
In the case of `CCCC(=O)Nc1nc2ccc(CCC(=O)NCc3ccc(F)cc3)cc2s1`, the inhibition was 65.3% (active).
As to `CC(=O)N1c2ncnn2C(c2ccc(Cl)cc2)CC1c1ccc(Cl)cc1` (centres undefined), the inhibition is -2.75%.
The same measure for `O=C(CC(NCc1cccnc1)C(=O)O)Nc1ccccc1` (centres undefined): 6.61%; for `COc1ccc(C(=O)Nc2ccc(N)cn2)cc1`: 12%.
`Cc1ccccc1N1C(=O)COc2ccc3ccccc3c2C1C(=O)NC1CCCC1` (centres undefined): the inhibition was -5.8%.
As for `Clc1ccc2ncnc(NC3CCCCC3)c2c1`, the inhibition is 39.8% (active).
Consider `Cc1cc(NC(=O)COC(=O)c2cccc(C)c2O)ccc1Br`, for which the inhibition is 37% (active).
The same measure for `COc1ccc(CNC(=O)CSc2nnc3c4ccccc4nc(-c4ccco4)n23)cc1`: -17%; for `CC(Oc1ccc2c3c(c(=O)oc2c1)CCC3)C(=O)NCC(=O)N1CC[C@@]2(O)CCCC[C@H]2C1` (some centres undefined): 10.3%.
With `COc1cccc(O[C@@H]2C[C@@H](NC(=O)c3ccnn3C)[C@H](N3CCCC3)[C@H]2O)c1`, the inhibition is -13.7%.
In the case of `COc1ccc(OC)c(CNC(=O)c2nnc(C(=O)Nc3ccc(F)cc3)s2)c1`, the inhibition was 14.8%.
Next, `O=C(COC(=O)CCc1nc2ccccc2c(=O)[nH]1)Nc1ccc(N2CCOCC2)cc1`: -1.46%; `COc1ccc(-c2nc(-c3cccs3)no2)cc1OC`: -2.65%; `Cn1cc(-c2nc(C(=O)Nc3ccc(F)cc3)cs2)c2cccnc21`: 59.4% (active).
As for `Cc1cccc(N2CCN(C(=O)C3CCCN(S(=O)(=O)N4CCC5(CC4)OCCO5)C3)CC2)c1C` (centres undefined), the inhibition was 9.89%.
Next, `Cc1ccc(CS(=O)(=O)c2cn(CC(=O)N3CCCCC3)c3ccccc23)cc1`: -20.5%; `CC(=O)Nc1ccc(-n2cnc(C(=O)NCc3ccc(C)cc3)c2)nc1`: 64.2% (active).
For the compound `COc1ccc(CNC(=O)Cn2ncc3ccc(C)cc32)cc1`, the inhibition is 16.8%.
Next, `CSc1nc2c(c(Nc3ccc(C(C)=O)cc3)n1)CCC2`: 61% (active).
Regarding `CC(=O)N1CCCCCC1C1CCN(c2ncccc2C#N)CC1` (centres undefined), the inhibition is -19%.
Turning to `Cc1nn(-c2ccccc2)c2[nH]c(=O)c(C#N)c(-c3ccco3)c12`, the inhibition was -26.6%.
`O=C(Cn1c(-c2nc(-c3ccc(F)cc3)no2)cccc1=O)N1CCCC1`: the inhibition was 33% (active).
Take `O=C(CCc1nnc2n(CCc3ccccc3)c(=O)c3ccccc3n12)NCCN1CCCC1`: the inhibition was 13.7%.
Turning to `CCCCn1c(=O)[nH]c2c(c1=O)CCC2`, the inhibition was 4.26%.
As to `COCCN1C[C@@]23CN(C(=O)NCc4ccccc4)C[C@@H](C[C@@H]2S1(=O)=O)O3`, the inhibition was 12.1%.
For `Cn1nc(C(=O)NCCN2CCOCC2)c2c1-c1ccccc1CC2`, the inhibition was 2.07%.
For `Cc1cc(-c2nnc(SCC(=O)Nc3ccc(Br)c(C)c3)n2N)n[nH]1`, the inhibition is 23.4%.
In the case of `CSc1cccc(NC(=O)CC(=O)Nc2ccc3nc4n(c(=O)c3c2)CCCCC4)c1`, the inhibition was 34.4% (active).
The same measure for `CC(C)OCCCn1c(=O)c2ccccc2n2c(CCC(=O)NCCN3CCN(c4cccc(Cl)c4)CC3)nnc12`: 8.41%.
`O=C(c1ccco1)[C@@H]1[C@@H]2C(=O)N(c3cccc([N+](=O)[O-])c3)C(=O)[C@@H]2C2c3ccccc3C=CN21` (some centres undefined): the inhibition was -7.36%.
Take `O=c1[nH]c(-c2ccccn2)nc2c1CCN(Cc1cnn(-c3ccc(F)cc3)c1)C2`: the inhibition is 43.5% (active).
In the case of `O=C(Nc1nc(-c2ccc3c(c2)CCN3C(=O)c2ccccc2F)cs1)c1cccnc1`, the inhibition is 77.7% (active).
Next, `COc1ccc(CCNC(=O)c2ccc3ccccc3c2)cc1OC`: -2.29%; `Cc1c(Cl)cccc1NC(=O)C(=O)c1cn(CC(=O)N2CCOCC2)c2ccccc12`: -0.359%.
Take `CC(=O)NC(Cc1ccccc1C)C(=O)NC1CCN(C(=O)Nc2cccc(C)c2)CC1` (centres undefined): the inhibition was 1.56%.
`COc1ccc(-c2cc(C(F)F)n3ncc(C(=O)N(C)Cc4c(C)nn(C)c4C)c3n2)cc1`: the inhibition is -8.87%.
Regarding `Cc1ccc(-c2nnc(NC(=O)C(c3ccccc3)c3ccccc3)o2)c(C)c1`, the inhibition is 2.51%.
Consider `CC(C)(C)CC(=O)N1CCc2cc(-c3csc(NC(=O)c4ccccn4)n3)ccc21`, for which the inhibition was 2.12%.
On to `O=C(CC1C(=O)OCCN1Cc1ccccc1)Nc1cccc(F)c1` (centres undefined), for which the inhibition is -10.1%.
As to `O=C(Cn1cnc2ccccc21)N1CCCc2ccccc21`, the inhibition was -1.89%.
Next, `CC(=O)Nc1ccc(-n2cnc(C(=O)N3CCN(c4cccc(C)c4)CC3)c2)nc1`: -7.95%; `CC(C)(C)c1nn(-c2ccccc2)c2[nH]c(=O)c(CNCCc3ccccc3)cc12`: 31.9% (active); `CC(C)Cc1nc2sc3c(N(CCO)Cc4ccccc4)ncnc3c2c2c1COC(C)(C)C2`: 29.6%.
The same measure for `Cn1c(=O)c2c(ncn2CC(=O)OCc2cccc([N+](=O)[O-])c2)n(C)c1=O`: -12.3%.
Regarding `O=C1N[C@H]2OCCC[C@H]2[C@H](c2ccccc2C(=O)O)N1`, the inhibition was -6.46%.
Turning to `CNc1nc2c(c(=O)n1-c1ccccc1)CCN(S(C)(=O)=O)C2`, the inhibition is 4.69%.
The same measure for `COc1ccc(-c2ccc(CCC(=O)NCc3ccccc3)o2)cc1`: 34.6% (active); for `O=c1c2ccccc2ncn1Cc1noc(-c2ccccc2F)n1`: -0.0976%.
As to `COCCn1c(=O)[nH]c2cc(C(=O)NCc3ccc(Cl)cc3)ccc2c1=O`, the inhibition was 0.361%.
As to `CN1CCCCC[C@@H]2[C@@H]1C[C@@H](Cc1ccccc1)N2C(=O)c1cc(C2CC2)[nH]n1`, the inhibition is 14.4%.
In the case of `O=C(Cc1cccc2ccccc12)Nc1nc2ccc(F)cc2s1`, the inhibition was 23.9%.
As to `COCCCN1CC(=O)N2C(c3cccc([N+](=O)[O-])c3)c3[nH]c4ccccc4c3C[C@@H]2C1=O` (some centres undefined), the inhibition was -12.6%.
Turning to `Cc1nn2c(S(=O)(=O)NCc3ccccc3F)c(C)nc2s1`, the inhibition is 18.9%.
On to `C[C@@H]1O[C@@H](OC2[C@H](Oc3cc(O)c4c(c3)OC(c3ccc(O)cc3)CC4=O)O[C@H](CO)[C@@H](O)[C@@H]2O)[C@H](O)[C@H](O)[C@H]1O` (some centres undefined), for which the inhibition was 0.6%.
Next, `Cc1nc(NCc2ccco2)nc2c1COCC21CCN(C(=O)C(C)(C)C)C1` (centres undefined): -22.1%.
For the compound `O=C(Nc1nc2ccc(S(=O)(=O)N3CCOCC3)cc2s1)c1cc2ccccc2oc1=O`, the inhibition was 34.2% (active).
The same measure for `Cc1ccc(C)c(S(=O)(=O)Nc2ccc(C(=O)NCc3ccc(F)cc3)cc2)c1`: -4.3%.

For the origin of these results see PubChem BioAssay AID1645855 (Buhrlage Lab, Dana-Farber Cancer Institute and Novartis …, 2021).
